Sampled rows, rich in hits. Any-hit rate of the full collection: about 1.1%.
APOBEC3G inh = APOBEC3G DNA deaminase inhibitors, primary screen, biochemical, fluorescence, single-stranded DNA substrate, uHTS. DNA dC->dU-editing enzyme APOBEC-3G (Homo sapiens), Q9HC16. AID 493012, 2011. recombinant A3G, ssDNA deamination FAM/TAMRA fluorescence. 330,000 tested, 0.28% active. inhibition, % at 20 µM;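 active means inhibition of at least 40% at 20 µM, with no more than 30% in the related APOBEC3A deaminase screen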
Target sequence (Q9HC16 whole entry, looked up): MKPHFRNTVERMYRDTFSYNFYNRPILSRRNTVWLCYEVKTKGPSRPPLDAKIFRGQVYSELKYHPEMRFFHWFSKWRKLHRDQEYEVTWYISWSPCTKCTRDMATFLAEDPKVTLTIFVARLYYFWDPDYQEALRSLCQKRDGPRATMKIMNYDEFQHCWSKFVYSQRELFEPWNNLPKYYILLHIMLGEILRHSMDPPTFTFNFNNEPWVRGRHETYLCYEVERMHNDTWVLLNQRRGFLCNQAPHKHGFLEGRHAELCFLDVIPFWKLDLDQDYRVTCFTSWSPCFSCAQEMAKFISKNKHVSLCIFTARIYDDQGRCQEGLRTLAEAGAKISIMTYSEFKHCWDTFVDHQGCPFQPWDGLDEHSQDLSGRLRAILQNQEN
A3A deaminase = APOBEC3A ssDNA deaminase inhibitors, primary screen, selectivity assay for APOBEC3G inhibitor project, biochemical, FAM/TAMRA oligo cleavage fluorescence; DNA dC->dU-editing enzyme APOBEC-3A (Homo sapiens), P31941; AID 493011, 2011; 330,000 tested, 0.41% active; recombinant A3A, FAM/TAMRA ssDNA deamination fluorescence; inhibition, % at 20 µM;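 active means at least 40% inhibition at 20 µM here, with at most 30% in a related deaminase screen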
beta cell repl = inducers of MIN6 beta-cell proliferation, primary screen, ATP luminescence, uHTS; proliferation, % at 10 µM; MIN6 cells proliferation, ATPlite luminescence, 48 h; cells starved in 0.2% serum; 100% = growth in 10% serum; 330,000 tested, 0.29% active;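 active means compounds whose signal lies at least 3.5 SD above the mean of all wells on their plate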
Bfl-1 A1 inh = caspase 3/7 activation in MEF A1-2A-BIM cells, primary screen, A1 inhibitor project, cell-based, luminescence, HTS; Caspase-Glo 3/7 luminescence, 3 h; percent of clofoctol response, vehicle zero; caspase activation, % (no concentration beside the values); 330,000 tested, 0.066% active; AID 2462, 2010;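 active means over half of replicate activation scores above 10%, or exactly half above 10 with the replicate mean above 10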
APOBEC3G confirm = APOBEC3G deaminase inhibitor retest, confirmation, biochemical, fluorescence, single-stranded DNA substrate, single concentration; 890 tested, 72% active; inhibition, % at 20 µM; AID 493152, 2011; shares compounds with APOBEC3G inh; recombinant A3G ssDNA deaminase, UDG/FAM-TAMRA fluorescence;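 active means inhibition reaching a set limit in any replicate at 20 µM, the limit being 80% of the first screen's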
UDG A3G counter = E. coli UDG inhibitors, confirmation, counter-screen for APOBEC3G inhibitor project, biochemical, single concentration, fluorescence, FAM/TAMRA oligo. shares compounds with APOBEC3G inh. UDG counterscreen. inhibition, % at 20 µM. 710 tested, under 10 active;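 active means compounds giving 40% or more inhibition at 20 µM in any one of the three replicates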;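 further: inhibitors lower the FAM signal released by uracil excision and alkaline cleavage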
A number is an active result; i = inactive; nt = no result given.

SMILES | APOBEC3G inh | A3A deaminase | beta cell repl | Bfl-1 A1 inh | APOBEC3G confirm | UDG A3G counter
CSc1ncc(C(=O)Nc2ccc(C(C)=O)cc2)c(C)n1 | i | i | i | i | nt | nt
O=C(CN1CCN(c2ccc(O)cc2)CC1)Nc1ccc2c(c1)OCCO2 | 61.7 | i | i | i | i | nt
Cc1nc(-c2ccccc2)sc1-c1n[nH]c(=S)n1C | 43 | i | i | i | 76 | i
COc1ccc(-c2nn(-c3ccccc3)cc2C(N)=O)cc1OC | i | i | i | i | nt | nt
Cc1cc(S(=O)(=O)N(Cc2ccccn2)Cc2ccco2)ccc1-n1cnnn1 | 50 | i | i | i | i | nt
O=c1c2c3c(sc2n2c(=S)[nH]nc2n1-c1ccccc1)CCC3 | 53 | i | i | i | 84 | i
O=[N+]([O-])c1ccccc1S(=O)(=O)N1CCc2ccccc2C1 | i | i | i | i | nt | nt
CN(C(=O)CSc1nnc(C2CC2)n1C1CC1)C1(C#N)CCCCC1 | i | i | i | i | nt | nt
CNc1n[nH]c(=S)s1 | 66.6 | i | i | i | 76.4 | i
CC(C)CCN(N=O)[C@@H](Cc1ccccc1)CN(N=O)[C@@H](Cc1ccccc1)CN(C)N=O | i | i | i | i | nt | nt
Clc1ccc(Sc2ccc(/C=N/n3cnnc3)o2)cc1 | i | i | i | i | nt | nt
O=C(CSc1nc(=O)n(CCCN2CCOCC2)c2c1CCCC2)Nc1ccc(Cl)cc1 | i | i | i | i | nt | nt
CC(=O)NCCC(=O)Nc1nc(-c2c[nH]c3ccccc23)cs1 | 78.8 | i | i | nt | i | i
CN(C)Cc1c(C(=O)N/N=C/c2ccoc2)nnn1-c1nonc1N | i | i | i | i | nt | nt
Cc1ccc(Cl)cc1NC(=O)Cn1c(C)csc1=O | i | i | i | i | nt | nt
COc1cc2c(cc1OC)CC(=O)N(C)CC2 | i | i | i | i | nt | nt
c1cncc(-c2nnc(-c3cccnc3)nn2)c1 | 44.0 | i | i | i | 22.1 | i
CN(C)S(=O)(=O)c1ccc2c(c1)c(=O)c(C(=O)NCCCN1CCCCCC1)cn2C | 51.6 | i | i | i | i | nt
COc1ccc(Cl)cc1NC(=O)CN1C(=O)NC(Cc2c[nH]c3ccccc23)C1=O (stereo not drawn) | i | i | i | i | nt | nt
O=C(O)c1cccc(-n2sc3ccccc3c2=O)c1 | 83 | i | i | i | 91 | i
O=C(Nc1cccc(Br)c1)C1CCCC1 | i | i | i | i | nt | nt
Cn1cccc1/C=N/n1c(-c2ccccc2)n[nH]c1=S | 43.2 | i | i | i | 80.9 | i
CCC1=NNc2cccc3c(OC)ccc1c23 | 60.1 | i | i | i | 73.1 | nt
Cc1c2ccccc2nc2ccccc12 | i | i | i | i | nt | nt
CN(C)c1ccc(C(c2ccc(N(C)C)cc2)c2ccc([N+](=O)[O-])cc2)cc1 | i | i | i | i | nt | nt
SMILES | APOBEC3G inh | A3A deaminase | beta cell repl | Bfl-1 A1 inh | APOBEC3G confirm | UDG A3G counter
CCN(CC)C(=O)CSc1nc2c(sc(=S)n2-c2ccccc2)c(=O)n1-c1ccc(OC)cc1OC | 52.6 | i | i | i | 56.4 | i
COc1ccc(S(=O)(=O)Nc2nnc(C(C)(C)C)s2)cc1 | 49.8 | i | i | i | 20.4 | i
Cn1c(-c2sccc2OCc2ccccc2)n[nH]c1=S | 45 | i | i | i | 78 | i
Cc1nn(-c2ccccc2)c(C)c1/C=N/n1c(-c2ccncc2)n[nH]c1=S | 41.7 | i | i | i | 76.6 | i
COc1ccc(/C=C/C(=O)NNc2c(F)c(F)cc(F)c2F)cc1OC | 59.9 | i | i | i | i | i
O=C(CCN1C(=O)/C(=C/c2ccc(Cl)cc2)SC1=S)Nc1ccc(C(=O)O)cc1 | 40.1 | i | i | i | i | i
CCOc1ccc2nc(COC(=O)c3cccc([N+](=O)[O-])c3)c(C(C)=O)[n+]([O-])c2c1 | i | i | i | i | nt | nt
CCOc1ccc(NC(=O)CN2C(=O)COc3ccccc32)cc1 | i | i | i | i | nt | nt
